Measured values: PubChem BioAssay AID504332 (National Center for Advancing Translational Sciences (NCATS), 2011)
Screen size: about 350,000 compounds; about 31,000 (8.9%) were called active. Inconclusive results (about 15%) are left out. Calls follow the shape of the dose curve; as a rule, active = well fitted inhibition curve with a large enough effect; inconclusive = small, poorly fitted or top-dose-only effect; inactive = no such curve, though single readings can be large or run the other way. The full list was thinned out, with actives kept by preference.

molecular target: Histone-lysine N-methyltransferase EHMT2 (Homo sapiens) (UniProt Q96KQ7); assay: qHTS Assay for Inhibitors of Histone Lysine Methyltransferase G9a; conditions: G9a H3K9 monomethylation, AlphaScreen, 2 h; series mostly up to 59 µM; activity, negative = inhibition: at the top concentration; also: nearly all actives have a fitted effect of over 75% in size
Sequence (Q96KQ7 913-1193 limits assumed): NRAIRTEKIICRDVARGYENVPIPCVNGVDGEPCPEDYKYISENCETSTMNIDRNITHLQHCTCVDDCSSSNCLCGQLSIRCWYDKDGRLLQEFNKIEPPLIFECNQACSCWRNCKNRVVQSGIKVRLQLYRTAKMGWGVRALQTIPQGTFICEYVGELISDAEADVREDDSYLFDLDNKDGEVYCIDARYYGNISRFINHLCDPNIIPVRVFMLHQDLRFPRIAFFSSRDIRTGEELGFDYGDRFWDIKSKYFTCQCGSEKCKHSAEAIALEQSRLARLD
How it was run: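 AlphaScreen detection with an anti-monomethyl H3K9 antibody quantified product after a 2 h room-temperature reaction containing 500 nM biotinylated H3K9 peptide, 20 µM SAM and 20 nM enzyme, which had been preincubated 15 min with compound.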
% is scaled to controls: 0 for no effect and ±100 for the full control effect; potency is read from the fitted curve at half-maximal effect.

| SMILES | activity, negative = inhibition | Potency |
| --- | --- | --- |
| Cc1nc2c(c(C)nn2-c2ccccc2)c(C)c1CCC(=O)NCCc1ccc(Cl)cc1 | 13.2% (inactive) |  |
| COc1ccc(C(=O)/C=C/Nc2ccccn2)cc1 | 11.7% [at 102 µM] (inactive) |  |
| O=C(/C=C/c1ccc(Cl)cc1Cl)NCc1ccco1 | 2.18% [at 0.501 µM] (inactive) |  |
| CN(C)S(=O)(=O)c1cccc(NC(=O)COc2ccc3ccccc3c2)c1 | -10.1% [at 12.7 µM] (inactive) |  |
| CC1(C)N=C(SCc2ccccc2Cl)c2ccccc2N1 | 58.5% (inactive) |  |
| COc1cccc(N2CCN(S(=O)(=O)c3ccc4c(c3)CCCN4C(C)=O)CC2)c1 | 3.68% (inactive) |  |
| Cc1nnc(SCC(=O)NCc2ccccc2)s1 | -12.5% (inactive) |  |
| O=C(c1cn(-c2ccccc2)nc1-c1cccnc1)N1CCCCC1 | 4.5% [at 102 µM] (inactive) |  |
| CCN(CC)CCCNC(=O)c1cc2c(=O)[nH]c3ccc(C)cc3c2s1 | 17.6% [at 102 µM] (inactive) |  |
| C/C(=N\NC(=S)NCc1ccccc1)C1CCCCC1 |  | 35.5 µM (active) |
| Cc1nc2nc(SCC(=O)Nc3cccc(F)c3)[nH]c2cc1Br | -6.53% [at 102 µM] (inactive) |  |
| Cc1nn(Cc2ccccc2)c(C)c1C(=O)N1CCN(CC(=O)Nc2ccccc2Cl)CC1 | -4.66% (inactive) |  |
| NC(=O)NCCCC(=O)O | -0.244% [at 12.7 µM] (inactive) |  |
| Cc1ccccc1CN1CCC(CNC(=O)c2c(C)oc3ncnc(N4CCCCC4)c23)CC1 | -14.7% (inactive) |  |
| Cc1cc(C(=O)Nc2nnc(C3CC3)s2)c(C)s1 | 11.4% [at 12.7 µM] (inactive) |  |
| Cn1c2ccc(F)cc2c2nnc(NN)nc21 |  | 39.8 µM (active) |
| Cc1ccc(C)c(-n2ccnc2SCC(N)=O)c1 | 23.6% [at 12.7 µM] (inactive) |  |
| O=C(/C=C/c1ccc(Cl)cc1)Nc1ccc(S(=O)(=O)Nc2ncccn2)cc1 | 0.147% [at 102 µM] (inactive) |  |
| O=C1CC(c2ccc(F)cc2F)c2cc3c(cc2N1)OCO3 (stereo not given) | -32.1% (inactive) |  |
| COc1ccc(COC(=O)c2ccc(Cl)c(S(=O)(=O)N3CCOCC3)c2)cc1F | 18.9% [at 102 µM] (inactive) |  |

| SMILES | activity, negative = inhibition | Potency |
| --- | --- | --- |
| CCOC(=O)N1CCN(C(=O)CSc2nc(=O)n3cccc(C)c3n2)CC1 | 12.4% [at 102 µM] (inactive) |  |
| COc1ccc(OCc2ccc(-c3nc(C#N)c(N4CCN(c5ccccc5)CC4)o3)o2)cc1 | -29% (inactive) |  |
| CCC1Oc2ccc(Cl)cc2N(CC(=O)O)C1=O (stereo not given) | -29.8% [at 102 µM] (inactive) |  |
| COc1ccc(CCNC(=O)CCC(=O)NC2CCCCC2)cc1OC | 31% [at 102 µM] (inactive) |  |
| COC(=O)c1cnn(-c2ccc(C(=O)Nc3ccc(OC(F)(F)F)cc3)cc2)c1N | 5.03% (inactive) |  |
| O=C(Nc1ccccc1[N+](=O)[O-])C1C(c2ccccc2)=C1c1ccccc1 | 24.3% [at 0.501 µM] (inactive) |  |
| Cc1ccccc1NC(=O)CN1C(=O)C(C)(C)c2ccccc21 | 13.1% (inactive) |  |
| CCCCn1nc(C(=O)Nc2cccc(C(=O)NC3CC3)c2)c2ccccc2c1=O | 5.39% [at 2.33 µM] (inactive) |  |
| COc1cc(C#Cc2ccc3cc(CCCO)oc(=O)c3c2)cc(OC)c1 | -2.15% [at 0.501 µM] (inactive) |  |
| CN(C)/C=C1/C(=O)Nc2ccccc21 | -2.73% [at 12.7 µM] (inactive) |  |
| CC(C)C(=O)Nc1nc2c(s1)CC(C(C)(C)C)CC2 (stereo not given) | -22.5% (inactive) |  |
| COc1ccc(C(=O)OC(C)C(=O)NC2CCCC2)cc1S(=O)(=O)N1CCOCC1 (stereo not given) | 22.8% [at 12.7 µM] (inactive) |  |
| O=C(NCCc1ccco1)C(=O)NCCC1CCCCN1S(=O)(=O)c1ccccc1 (stereo not given) | 10.9% [at 0.501 µM] (inactive) |  |
| Cc1c(NC(=O)/C=C/C(=O)O)cccc1[N+](=O)[O-] |  | 39.8 µM (active) |
| c1ccc(C2=Nc3cccc4cccc(c34)N2)cc1 |  | 8.91 µM (active) |
| CC(OC(=O)C1CC(=O)N(Cc2ccccc2)C1)C(=O)Nc1ccccc1[N+](=O)[O-] (stereo not given) |  | 56.2 µM (active) |
| CCc1ccc(CN(Cc2ccco2)C(=O)COc2ccc(Cl)c(C)c2)cc1 | 91.2% (inactive) |  |
| CCOc1cc(N2CCOCC2)c(OCC)cc1NC(=O)COC(=O)[C@H](Cc1c[nH]c2ccccc12)NC(C)=O | -12.3% (inactive) |  |
| CC(C(=O)N1CCc2ccccc21)N(C)CC(=O)Nc1ccc(F)cc1 (stereo not given) | 13.8% [at 12.7 µM] (inactive) |  |
| CCCCn1c(N)c(N(CCOC)C(=O)c2cccc(S(=O)(=O)N3CCCCC3)c2)c(=O)[nH]c1=O |  | 50.1 µM (active) |

| SMILES | activity, negative = inhibition | Potency |
| --- | --- | --- |
| Cc1ccc(-c2cc(-c3coc4ccccc4c3=O)c3c(n2)-c2cc(Cl)ccc2OC3)cc1 | -32.2% (inactive) |  |
| CCOc1ccc(Nc2ncnc3scc(-c4ccc(OC)cc4)c23)cc1 | 2.22% [at 12.7 µM] (inactive) |  |
| COc1cc2c(cc1O)[C@H](Cc1ccc(Oc3cc(C[C@@H]4NCCc5cc(OC)c(O)cc54)ccc3O)cc1)NCC2 |  | 12.6 µM (active) |
| COc1ccc(NC(=O)CSc2nnc(Cc3ccccc3)c(=O)n2N)cc1 | -45.5% [at 102 µM] (inactive) |  |
| Cc1nn(-c2ccc(N3CCCCC3)nn2)c(C)c1CCC(=O)NCc1ccc(F)cc1 | 0.738% (inactive) |  |
| CCN(CC)S(=O)(=O)c1ccc(N2CCCC2)c(NS(=O)(=O)c2cccs2)c1 |  | 28.2 µM (active) |
| Cc1c(C(=O)Nc2cccc(Cl)c2)oc2ccc(S(=O)(=O)N3CCOCC3)cc12 | 9.55% (inactive) |  |
| Cc1ccc(-n2ccc(=O)c(C(=O)O)n2)cc1 | -6.92% (inactive) |  |
| O=C(CCCN1C(=O)/C(=C/c2cccs2)SC1=S)Nc1ccc(O)cc1 | -11.9% [at 102 µM] (inactive) |  |
| Cn1cnc([N+](=O)[O-])c1Nc1ccccc1O |  | 25.1 µM (active) |
| Cc1nonc1C1CCCN1C(=O)c1cc(COc2cccc(C(F)(F)F)c2)on1 (stereo not given) | 24.4% [at 102 µM] (inactive) |  |
| CCOC(=O)Cn1c(SC)nc2sc3c(c2c1=O)CC(C)(C)OC3 | 8.03% (inactive) |  |
| CCC(=O)N1CCc2cc(S(=O)(=O)NC(CC(C)C)C(=O)NCCc3cccc(C)c3)ccc21 (stereo not given) | -2.04% (inactive) |  |
| O=C(CCCCO)c1ccc(O)c(Cl)c1 | 1.29% [at 2.33 µM] (inactive) |  |
| CCOc1ccc(C(=O)Nc2cc(Cl)ccc2-n2cncn2)cc1OC |  | 15.8 µM (active) |
| Cc1c(C(=O)CN2CCOCC2)[nH]c2ccccc12 |  | 39.8 µM (active) |
| CCOCCCNC(=O)c1c(NC(=O)c2nc(SC)ncc2Cl)sc2c1CCCC2 | -0.0709% (inactive) |  |
| O=C(CSc1nnc(-c2cccnc2)n1Cc1ccco1)c1ccc(Cl)cc1 | -8.68% (inactive) |  |
| Cc1ccccc1N1CC(C(=O)Nc2ccc(S(=O)(=O)N3CCCC3)cc2)CC1=O (stereo not given) | 20.1% [at 2.33 µM] (inactive) |  |
| Clc1ccc(CSc2nncn3c2cc2occc23)cc1 |  | 12.6 µM (active) |
